The values that follow come from PubChem BioAssay (EPA / NIEHS).

Records with an inconclusive call do not appear. Activity calls are given as the source filed them. The calls were made as follows: active = hit-call score of the fitted dose curve at least 0.9, where 1 is the maximum; inconclusive = response in the unintended direction; inactive = score below 0.9.

This assay is described as follows: ACEA_ER_AUC_viability: ACEA Biosciences xCELLigence Real-Time Cell Analysis on Estrogen Receptor Agonism for Viability (AID 2283782).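 Also: continuous compound exposure with impedance area under curve over 80 h; hit means loss of impedance signal meaning reduced cell growth or viability.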 The gist of the method: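 T-47D; phenol red-free RPMI1640 + 10% CS-FBS; 8 conc., 1:4 serial, max 100 uM final, ≤0.5% DMSO; n = 2; continuous exposure; impedance monitored to 80 h post-dose; AUC vs DMSO.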
With `CCOc1ccccc1O`, the compound was classed as inactive.

On to `CC/C=C\CCOC(=O)CC`, for which the call was inactive.

Consider `O=C(CS)OCCOC(=O)CS`, for which the AC50 was 82.2 µM (active).

On to `C=C[Si]1(C)O[Si](C)(C=C)O[Si](C)(C=C)O[Si](C)(C=C)O1` (configuration not stated), for which the AC50 was 88 µM (active).

On to `Cc1ccc(N)c(S(=O)(=O)O)c1`, for which the compound was classed as inactive.

For `N#Cc1cscn1`, the outcome was inactive.

As for `C=C(C)C(=O)OCCOCCOCCOC(=O)C(=C)C`, the outcome was inactive.

For the compound `CCCCCCOC(=O)CCC`, the compound was classed as inactive.

As for `COCCOC(=O)c1ccccc1C(=O)OCCOC`, the call was inactive.

As for `C=C(C)[C@H]1CC=C(C)C(=O)C1`, the outcome was inactive.

On to `CC(=O)O[C@@H]1C[C@@H]2CC[C@@]1(C)C2(C)C`, for which the result was inactive.

For `C=CC(C)C#N` (configuration not stated), the call was inactive.

For `COC(=O)c1cccnc1`, the compound was called inactive.

For the compound `O=CN1CCOCC1`, the compound was called inactive.

Consider `CCC(C)=O`, for which the result was inactive.

Take `CC(C)CCCCCCCCCCCCCCC(=O)O`: the AC50 is 50 µM (active).

For `CC(C)(N=C=O)c1cccc(C(C)(C)N=C=O)c1`, the AC50 was 33.1 µM (active).

Take `O=C1OC2(c3ccccc31)c1ccc(O)c(Br)c1Oc1c2ccc(O)c1Br`: the call was inactive.

Take `Cc1cc(CCC(=O)OCCOCCOCCOC(=O)CCc2cc(C)c(O)c(C(C)(C)C)c2)cc(C(C)(C)C)c1O`: the compound was called inactive.

As for `CCCCOC(=O)CCCCCCCC(=O)OCCCC`, the result was inactive.

Turning to `CCCCCCCCCC(C)C=O` (configuration not stated), the call was inactive.

Consider `CCCCCCCCCCCCCCN(CCO)CCO`, for which the AC50 is 7.2 µM (active).

In the case of `CCc1ccc(O)c(OC)c1`, the outcome was inactive.

With `CCCCCCCCCCCCN1CCCCCC1=O`, the AC50 was 31.3 µM (active).

As to `O=C1CCCC=CCCCCCCCCCC1`, the AC50 is 84.1 µM (active).

`COc1cccc(OC)c1O`: the compound was classed as inactive.

Regarding `CCCCCCCCc1ccc(S(=O)(=O)O)cc1`, the compound was classed as inactive.

What is called AC50 is the midpoint of the concentration-response curve, whichever way the signal moves.
